Bioassay records deposited in PubChem BioAssay by National Center for Advancing Translational Sciences (NCATS).
gsp antag = qHTS for Antagonists of gsp, the Etiologic Mutation Responsible for Fibrous Dysplasia/McCune-Albright Syndrome: qHTS | gsp-mutant cells, cAMP HTRF, 30 min | Potency, µM (titrated, usually from 76.9 µM), inactives show at the top dose activity change, negative = inhibition, most hits filed as inhibitors | 340,000 tested, 0.4% active | AID 624288, 2012; calls by dose curve; cell line not stated here;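 also: intracellular cAMP measured with PDE inhibitor Ro 20-1724 present during compound exposure; potency is read from the fitted curve at half-maximal effect; % is scaled to controls: 0 for no effect and ±100 for the full control effect; nearly all actives have a fitted effect of over 65% in size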
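G418-selected cells were plated in DMEM/10% FBS for 16-24 h at 37C, then treated with compounds plus the PDE inhibitor […] (300 uM solution added) for 30 min at 37C. Intracellular cAMP was measured by HTRF after 30 min lysis at room temperature.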
RXFP1 antag = qHTS Assay for Antagonists of the Relaxin Receptor RXFP1 | 350,000 tested, 0.59% active | activity change, negative = inhibition, % at 57.5 µM | AID 1259400, 2018 | HEK293-RXFP1, relaxin-stimulated cAMP HTRF, 30 min; hits give low values;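 active = activity change of -60% or lower, but not beyond a set lower limit; inconclusive = change between -60% and -40%, or beyond the set limit; inactive = change above -40%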; also: % is scaled to controls: 0 for no effect and ±100 for the full control effect
Target sequence (Q9HBX9 whole entry, looked up): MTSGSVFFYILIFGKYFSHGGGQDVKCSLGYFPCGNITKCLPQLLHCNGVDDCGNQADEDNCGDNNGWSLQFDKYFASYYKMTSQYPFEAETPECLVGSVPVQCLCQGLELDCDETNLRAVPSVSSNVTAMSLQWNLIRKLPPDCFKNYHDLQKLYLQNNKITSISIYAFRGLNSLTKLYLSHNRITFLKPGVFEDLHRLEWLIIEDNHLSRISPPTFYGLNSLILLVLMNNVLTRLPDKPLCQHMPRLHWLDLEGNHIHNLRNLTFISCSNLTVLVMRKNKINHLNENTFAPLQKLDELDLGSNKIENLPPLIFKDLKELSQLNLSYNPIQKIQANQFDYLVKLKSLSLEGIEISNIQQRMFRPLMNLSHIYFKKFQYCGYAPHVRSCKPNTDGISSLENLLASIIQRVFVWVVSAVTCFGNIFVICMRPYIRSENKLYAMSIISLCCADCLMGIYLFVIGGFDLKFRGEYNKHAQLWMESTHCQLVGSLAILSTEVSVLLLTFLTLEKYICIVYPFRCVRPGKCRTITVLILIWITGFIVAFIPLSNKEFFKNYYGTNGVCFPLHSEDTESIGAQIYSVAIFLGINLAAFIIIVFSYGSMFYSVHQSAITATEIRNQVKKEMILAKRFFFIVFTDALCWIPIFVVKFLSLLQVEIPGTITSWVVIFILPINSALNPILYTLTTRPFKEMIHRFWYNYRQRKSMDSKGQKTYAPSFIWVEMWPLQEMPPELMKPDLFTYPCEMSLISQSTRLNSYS
gsp ag = qHTS for Agonist of gsp, the Etiologic Mutation Responsible for Fibrous Dysplasia/McCune-Albright Syndrome: qHTS. gsp mutant cells, cAMP HTRF, 30 min. Potency, µM (doses to about 76.9 µM), without a hit: top-dose activation (cAMP increase), hits mostly activators. 340,000 tested, 0.13% active; active = well fitted activation curve with a large enough effect; inconclusive = small, poorly fitted or top-dose-only effect, or another doubt; inactive = no such curve, though single readings can be large or run the other way; cell line not stated here;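 also: phosphodiesterase inhibitor Ro 20-1724 added with compounds to block cAMP breakdown; potency is read from the fitted curve at half-maximal effect; nearly all actives have a fitted effect of over 60% in size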
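Cells in DMEM/10% FBS with G418 were pretreated with compounds in DMSO plus […] (300 uM stock) for 30 min at 37C. cAMP was measured by HTRF (cAMP-d2 plus anti-cAMP antibody-K) after 30 min at room temperature.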
CCT modulator = High-Throughput Screening for Modulators of Cytosolic Chaperonin Activity. AID 651819, 2012. purified chaperonin ATPase assay, HTRF ADP detection, 30 min. activity change, % (concentration not given with the values), hits read low. 360,000 tested, 0.3% active; in the data active = activity change below about -30%; also: % is scaled to controls: 0 for no effect and ±100 for the full control effect
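TRiC at 40 or 20 nM final (batch-dependent) in 30 mM Tris pH 7.4, 100 mM KCl, 5 mM MgCl2, 1 mM DTT, with compound at single 76 uM and 10 uM ATP, 30 min at 37 deg C. ADP detected by HTRF Transcreener, 665/615 ratio.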
RXFP1 ag = qHTS Assay for Agonists of the Relaxin Receptor RXFP1; Relaxin receptor 1 (Homo sapiens), Q9HBX9; HEK293T-RXFP1 cAMP TR-FRET, 30 min; response scale: percent of porcine relaxin response, buffer zero; Potency, µM (top dose mostly 57.5 µM), without a hit: at the top dose activation, hits mostly activators; 370,000 tested, 0.3% active; AID 2676, 2010; also: potency is read from the fitted curve at half-maximal effect; % is scaled to controls: 0 for no effect and ±100 for the full control effect; nearly all actives have a fitted effect of over 60% in size
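HEK293T cells stably expressing RXFP1 were pretreated with the PDE4 inhibitor Ro 20174, exposed to compounds for 30 min at 37C, lysed, and cAMP was read by TR-FRET. Data normalized to buffer (basal) and 29 nM porcine relaxin (100%).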
Mm-Cpn inhibitor = Inhibitors of TCP-1 ring complex (TRiC) of Methanococcus maripaludis (MmCpn): qHTS; Chaperonin Mm-Cpn (Methanococcus maripaludis); purified Mm-Cpn ATPase, ADP Transcreener TR-FRET; Potency, µM (highest dose often 76.9 µM), for inactives: at the top dose activity, negative = inhibition, actives largely listed as inhibitors; 330,000 tested, 0.031% active; AID 504842, 2011; also: potency is read from the fitted curve at half-maximal effect; % is scaled to controls: 0 for no effect and ±100 for the full control effect; nearly all actives have a fitted effect of over 80% in size
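ATPase turnover read by TR-FRET ADP competition (Eu cryptate antibody/ADP-d2, 665/590 nm): 10uM ATP final, 25nM Mm-CPN final, 30 min 37degC after 10-min compound preincubation, pH 7.4 Tris/KCl/MgCl2/DTT buffer.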
Active calls of the source: *; [ ] = another dose, or the depositor's remark. Only some compounds are listed: those with a hit (about 1.2% of all), similar ones and a draw of the others. Unless noted, calls follow the shape of the dose curve; as a rule, active = well fitted curve in the direction sought with a large enough effect; inconclusive = small, poorly fitted or top-dose-only effect, or another doubt; inactive = no such curve, though single readings can be large; an effect the other way counts as inactive or inconclusive.

How did CCc1nn(CC(=O)NCCCc2ccccc2)c(=O)c2cc3ccccc3n12 do in these assays?
RXFP1 antag: -5.8; RXFP1 ag: 8.7%

How did Cc1ccccc1C(=O)N1CC/C(=N/OS(=O)(=O)O)c2ccc(Cl)cc21 do in these assays?
RXFP1 antag: -14.9

Results for CC(=O)Nc1ccc(Br)c2ccccc12 ?
gsp antag: 11.7%; RXFP1 antag: 3.8; gsp ag: 28.2µM*; CCT modulator: 0.3; RXFP1 ag: 28.2µM*; Mm-Cpn inhibitor: -20.3%

Results for COc1ccc(S(=O)(=O)N2CCOCC2)cc1NC(=O)CSc1cccc[n+]1[O-] ?
gsp antag: 23.8%; RXFP1 antag: 4.9; gsp ag: 15.8µM*; CCT modulator: -1.3; RXFP1 ag: inconclusive; Mm-Cpn inhibitor: -0.3%

Results for COc1cc(-c2nc(Cn3nnc(C(=O)Nc4cc(C)cc(C)c4)c3C)c(C)o2)cc(OC)c1OC ?
RXFP1 ag: -3.0%

How did Cc1nnc(Nc2ccc(S(N)(=O)=O)cc2)c2ccccc12 do in these assays?
gsp antag: 22.7%; RXFP1 antag: 35.1; gsp ag: inconclusive; CCT modulator: -1.2; RXFP1 ag: 25.1µM*; Mm-Cpn inhibitor: -1.0%

What do the screens show for `CC(=O)c1ccc(OCCCC(=O)Nc2ccc(Cl)c(S(=O)(=O)N3CCOCC3)c2)cc1`?
gsp antag: -25.3%; RXFP1 antag: -5.2; gsp ag: -9.5%; CCT modulator: -3.7

What do the screens show for `CCOC(=O)CSc1nc2sc(C)c(C)c2c(=O)n1C`?
gsp antag: 5.6%; RXFP1 antag: -4.8; gsp ag: -44.7%; CCT modulator: -0.8; RXFP1 ag: 1.0%; Mm-Cpn inhibitor: 1.2%

What do the screens show for `O=C(NCCN1CCCCC1)c1ccc(Cn2c(SCc3ccccc3)nc3cccnc32)cc1`?
RXFP1 antag: -28.9; RXFP1 ag: 2.2%

What do the screens show for `O=C(Cn1cnc2c(cnn2-c2ccc(F)cc2)c1=O)NCC1CCCO1` (stereo not given)?
gsp antag: 9.2%; RXFP1 antag: 7.2; gsp ag: inconclusive; CCT modulator: -5.4; RXFP1 ag: 4.9%; Mm-Cpn inhibitor: -1.6%

What do the screens show for `Cc1ccc(C)c(N2CCN(C(c3ccc(F)cc3)c3nnc(-c4ccccc4)o3)CC2)c1` (stereo not given)?
RXFP1 antag: -3.1; RXFP1 ag: 3.1%

What do the screens show for `CC(=O)N(CC(=O)N(C)C)c1ccccc1`?
RXFP1 antag: 12.9

What do the screens show for `O=C(Nc1ccccc1)N1CCN(c2nc(-c3ccccc3)ns2)CC1`?
gsp antag: 35.5µM*; RXFP1 antag: -17.7; gsp ag: 8.9%[15.4 µM]; CCT modulator: -0.2; RXFP1 ag: 1.4%; Mm-Cpn inhibitor: -3.3%

How did CCOc1ccccc1N(CC(=O)Nc1ccc(OC)c(Cl)c1)S(=O)(=O)c1ccccc1 do in these assays?
RXFP1 ag: 0.7%

How did Cc1ccc(C(=O)N2CCc3cc(CNC(=O)COc4ccccc4)ccc32)cc1 do in these assays?
RXFP1 antag: -9.6; RXFP1 ag: 3.1%

What do the screens show for `COc1cc(C=O)ccc1OS(=O)(=O)c1ccccc1[N+](=O)[O-]`?
gsp antag: -10.5%; RXFP1 antag: -28.9; gsp ag: -6.6%[15.4 µM]; CCT modulator: -42.4*; RXFP1 ag: -1.1%; Mm-Cpn inhibitor: -1.1%

How did O=C(N/N=C/c1cc(Br)c(O)c(Br)c1)c1cc2c(ccc3ccccc32)o1 do in these assays?
gsp antag: -30.4%; RXFP1 antag: -100.1*; gsp ag: -35.7%[15.4 µM]; CCT modulator: -5.7; RXFP1 ag: 5.7%; Mm-Cpn inhibitor: -0.1%

What do the screens show for `COc1ccc(-n2c(=O)c3ccc(C(=O)NCc4ccc(C)cc4)cc3n(CC(=O)Nc3ccc(F)cc3)c2=O)cc1`?
RXFP1 ag: 31.6µM*

How did COc1nccnc1NS(=O)(=O)c1ccc(NC(=S)NC(=O)c2cccc(F)c2)cc1 do in these assays?
gsp antag: inconclusive; RXFP1 antag: 1.7; gsp ag: -3.1%; CCT modulator: -63.4*; RXFP1 ag: 3.3%; Mm-Cpn inhibitor: 1.5%

What do the screens show for `COc1ccc(C(=O)c2c[nH]c(C(=O)NCc3ccco3)c2)cc1`?
gsp antag: -7.7%; RXFP1 antag: -8.0; gsp ag: -35.0%; CCT modulator: 1.0; RXFP1 ag: 0.6%; Mm-Cpn inhibitor: 2.1%

How did CCC(C)S(=O)(=O)c1oc(-c2cccs2)nc1S(=O)(=O)c1ccccc1 (stereo not given) do in these assays?
RXFP1 antag: -78.8*; RXFP1 ag: 0.5%

What do the screens show for `Cc1ccc(NC(=O)c2nc(S(=O)(=O)Cc3ccccc3C)ncc2Cl)cc1C`?
gsp antag: -9.2%; RXFP1 antag: -74.1*; gsp ag: -0.9%[15.4 µM]; CCT modulator: -1.6; RXFP1 ag: -0.4%; Mm-Cpn inhibitor: 0.2%

Results for Cc1ccc2nc(NC(=O)CSc3nccn3Cc3ccc(F)cc3)sc2c1 ?
RXFP1 ag: -0.4%

Results for CN(Cc1ccccc1)S(=O)(=O)c1cc(Br)cc2c1N(C(=O)C1CC1)CC2 ?
RXFP1 ag: 1.2%

Results for CCOC(=O)c1ccc(NC(=O)c2ccc3c(c2)CCN3S(=O)(=O)c2ccc(Cl)cc2)cc1 ?
RXFP1 antag: -0.4; RXFP1 ag: -1.5%

Results for N#CC(C#N)=C1C=CC=CN1/C(=C\c1ccccc1Cl)C(=O)c1ccccc1 ?
gsp antag: 9.9%; RXFP1 antag: -82.2*; gsp ag: 4.3%; CCT modulator: -3.4; RXFP1 ag: -0.9%; Mm-Cpn inhibitor: -3.5%
